Assay outcomes as filed in PubChem BioAssay.
Sampled rows, rich in hits. Any-hit rate of the full collection: about 9.4%.
ELG1 genotox: inducers of genotoxicity in HEK293T ELG1-luciferase cells; HEK293T ELG1-luciferase reporter, luminescence, 16 h; Potency, µM (series often up to 46 µM), usual class: activators; actives 1.3% (n = 330,000); note: nearly all actives have a fitted effect of over 60% in size
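16 hr compound incubation (37 °C, 5% CO2) of HEK293T cells carrying luciferase-tagged ELG1; luciferase then measured by ONE-Glo luminescence after 30 min at RT.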
Rab9 prom act: Rab9 promoter activation; Huh7 Rab9 promoter-luciferase reporter, luminescence, 24 h; Potency, µM (top dose mostly 9.22 µM), hits mostly activators; actives 2.8% (n = 320,000); AID 485297; note: nearly all actives have a fitted effect of over 60% in size
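Using Huh7 cells stably transfected with Rab9 promoter–luciferase, compounds were incubated 24 h at 37 °C, 5% CO2; luciferase luminescence was read 10 min after reagent addition.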
FLuc modulator: counter-screen for miR-21 project: firefly luciferase inhibitors or activators | P08659 | purified FLuc, Km substrates, luminescence inhibition | Potency, µM (titrated, usually from 57.5 µM), most hits filed as inhibitors | actives 6.9% (n = 360,000); note: nearly all actives have a fitted effect of over 55% in size
Target sequence (P08659 whole entry, looked up): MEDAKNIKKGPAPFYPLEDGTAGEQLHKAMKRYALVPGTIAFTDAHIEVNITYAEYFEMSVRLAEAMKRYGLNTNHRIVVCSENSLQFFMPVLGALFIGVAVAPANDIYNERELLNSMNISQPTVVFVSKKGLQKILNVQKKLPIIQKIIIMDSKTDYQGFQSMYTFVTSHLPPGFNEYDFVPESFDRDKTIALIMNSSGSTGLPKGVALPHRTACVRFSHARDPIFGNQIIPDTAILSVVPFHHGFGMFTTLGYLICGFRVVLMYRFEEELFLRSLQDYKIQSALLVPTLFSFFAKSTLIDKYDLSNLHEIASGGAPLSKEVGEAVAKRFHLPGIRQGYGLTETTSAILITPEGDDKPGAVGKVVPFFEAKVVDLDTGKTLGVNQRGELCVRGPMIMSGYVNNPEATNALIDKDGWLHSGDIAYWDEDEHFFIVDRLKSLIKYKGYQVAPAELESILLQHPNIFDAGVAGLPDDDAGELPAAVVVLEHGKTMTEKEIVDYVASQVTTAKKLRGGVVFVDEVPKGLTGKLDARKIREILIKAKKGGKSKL
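Biochemical qHTS of compounds, final roughly 60 µM downward over six points, against 10 nM purified firefly luciferase using Km concentrations of substrates (10 uM D-luciferin, 10 uM ATP) in Tris acetate pH 7.5 buffer; luminescence output.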
SMN2 splice up: increases expression of the SMN2 splice variant; HEK293 SMN2-luciferase splicing reporter, luminescence, 30-36 h; Potency, µM (doses to about 46.1 µM), actives largely listed as activators; actives 2.8% (n = 210,000); note: nearly all actives have a fitted effect of over 55% in size
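qHTS luciferase splicing reporter: luminescence rises when SMN2 exon 7 is included in transfected HEK293 cells. Compound exposure lasted 30-36 h at 37C, with 4.5 mM final sodium butyrate as control, followed by a ONE-Glo read.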
ELG1 DNA repair: inhibitors of ELG1-dependent DNA repair in HEK293T cells | HEK293T ELG1-luciferase reporter, luminescence, 16 h; DNA damage induced by 5-fluorouridine | Potency, µM (top dose mostly 46.1 µM), hits mostly inhibitors | actives 2.3% (n = 330,000) | AID 504467; note: nearly all actives have a fitted effect of over 55% in size
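Reporter activity after DNA damage by 5-fluorouridine is monitored. Compound-treated cells incubate 16 hr at 37 °C, then ONE-Glo is added for 30 min before luminescence reading.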
NPC1 promoter act: activators of NPC1 promoter. Huh7 NPC1 promoter luciferase reporter, 24 h. Potency, µM (highest dose often 9.22 µM), usual class: activators. actives 2.4% (n = 320,000). AID 485313; note: nearly all actives have a fitted effect of over 60% in size
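Luminescence from an NPC1 promoter-driven luciferase reporter in stably transfected Huh7 cells was measured after 24 h compound treatment at 37 °C, followed by 10 min ambient incubation with luciferase detection reagent.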
Numbers stand for hits; [ ] = remark or other dose. Calls come from the whole dose curve; as a rule, active = well fitted curve in the direction sought with a large enough effect; inconclusive = small, poorly fitted or top-dose-only effect, or another doubt; inactive = no such curve, though single readings can be large; an effect the other way counts as inactive or inconclusive.

What do the screens show for `COc1cc2c(=O)n(Cc3ccccc3Cl)c(=O)n(CC(=O)Nc3ccc(C)c(C)c3)c2cc1OC`?
FLuc modulator: inactive; SMN2 splice up: inactive

How did CC(C)(C)NC(=O)Nc1nnc(SCC(=O)NC2CCCCC2)s1 do in these assays?
ELG1 genotox: inactive; Rab9 prom act: inactive; FLuc modulator: 10.7µM; ELG1 DNA repair: inconclusive; NPC1 promoter act: inactive

Results for O=C(O)c1cccc(NC(=O)C2CCCO2)c1 (centres undefined) ?
ELG1 genotox: inactive; Rab9 prom act: inactive; FLuc modulator: inactive; SMN2 splice up: inactive; ELG1 DNA repair: inactive; NPC1 promoter act: inactive

What do the screens show for `CCOC(=O)c1nnc2c(-c3ccc(Cl)cc3)c(C)nn2c1C`?
FLuc modulator: inactive; SMN2 splice up: inactive

What do the screens show for `CN(CC(=O)O)Cc1c[nH]c2ccccc12`?
SMN2 splice up: inactive[9.22 µM]

What do the screens show for `O=C(Nc1nccs1)C(Br)C(Br)c1ccccc1` (centres undefined)?
ELG1 genotox: inconclusive; Rab9 prom act: 0.5µM; FLuc modulator: 4.8µM; ELG1 DNA repair: inconclusive; NPC1 promoter act: 1.1µM

Results for Cc1ccc(Cn2c(CNS(=O)(=O)c3ccc(Cl)s3)nc3cccnc32)cc1 ?
FLuc modulator: inactive

Results for Cc1nc(-c2ccccn2)sc1C(=O)Nc1ccc(F)cc1F ?
ELG1 genotox: inconclusive; Rab9 prom act: 4µM; FLuc modulator: inactive; SMN2 splice up: inactive; ELG1 DNA repair: inconclusive; NPC1 promoter act: inactive

What do the screens show for `O=C(Nc1ccccc1)Nc1ccc(C(=O)N2CCCC2)cc1`?
ELG1 genotox: inconclusive; Rab9 prom act: 0.35µM; FLuc modulator: 2.4µM; SMN2 splice up: 6.3µM; ELG1 DNA repair: inconclusive; NPC1 promoter act: 0.56µM

Results for O=C(Nc1noc2ccccc12)c1ccc(F)cc1 ?
FLuc modulator: 2.1µM; SMN2 splice up: inconclusive

How did O=C(Nc1ccc(C#Cc2ccccc2)cc1)C1CC1 do in these assays?
ELG1 genotox: inconclusive; Rab9 prom act: 1.41µM; FLuc modulator: 5.36µM; SMN2 splice up: 3.55µM; ELG1 DNA repair: inconclusive; NPC1 promoter act: 2.51µM

How did O=C(c1ccc(F)cc1)c1ccc(N2CCCCC2)cc1 do in these assays?
ELG1 genotox: inconclusive; Rab9 prom act: 2.5µM; FLuc modulator: 6.7µM; ELG1 DNA repair: inconclusive; NPC1 promoter act: 2.8µM

How did Cc1cc(NS(=O)(=O)c2ccc(NC(=O)COc3ccc(Br)cc3C)cc2)no1 do in these assays?
FLuc modulator: 21µM; SMN2 splice up: inactive

How did Cc1ccc(CCC(=O)Nc2ccccc2F)s1 do in these assays?
ELG1 genotox: 10µM; Rab9 prom act: inconclusive; FLuc modulator: 7.6µM; SMN2 splice up: inconclusive; ELG1 DNA repair: inconclusive; NPC1 promoter act: inconclusive

Results for CCc1cccc(NC(=O)Cn2cc(C(=O)c3ccncc3)c(=O)c3cc(C)c(C)cc32)c1 ?
FLuc modulator: inactive

Results for CCCC[C@@H]1C=C(C(=O)O)[C@H](c2ccc(Br)cc2)N1S(=O)(=O)c1ccc(C)cc1 ?
ELG1 genotox: inactive; ELG1 DNA repair: inactive

Results for COc1cc2[nH]c(=O)n3nc(-c4ccccc4)nc3c2cc1OC ?
ELG1 genotox: inactive; Rab9 prom act: inactive; FLuc modulator: inactive; SMN2 splice up: inactive; ELG1 DNA repair: 21µM; NPC1 promoter act: inactive

How did CCc1c(C)c(C#N)c2[nH]c3ccccc3n2c1=S do in these assays?
ELG1 genotox: inactive; Rab9 prom act: inactive; FLuc modulator: inactive; ELG1 DNA repair: inconclusive; NPC1 promoter act: inactive

Results for Nc1nn2cc(-c3ccc(Br)cc3)nc2c2ccccc12 ?
ELG1 genotox: inconclusive; Rab9 prom act: 2.2µM; FLuc modulator: 1.7µM; ELG1 DNA repair: inconclusive; NPC1 promoter act: 1.8µM

What do the screens show for `CC1=C(C(=O)OC2CCCC(C)C2)C(c2ccccc2)NC(=O)N1` (centres undefined)?
ELG1 genotox: inactive; Rab9 prom act: 1µM; FLuc modulator: inactive; ELG1 DNA repair: inconclusive; NPC1 promoter act: inactive

Results for CCOc1cc(/C=C2\C(=O)N(c3ccc(C(N)=O)cc3)N=C2C)ccc1OC(=O)c1cccs1 ?
ELG1 genotox: inactive; Rab9 prom act: inactive; FLuc modulator: inconclusive; SMN2 splice up: inactive; ELG1 DNA repair: inactive; NPC1 promoter act: inactive

How did COc1ccc(NC(=S)Nc2ccc(OC)cc2OC)c(OC)c1 do in these assays?
ELG1 genotox: inactive; Rab9 prom act: inactive; FLuc modulator: inactive; SMN2 splice up: inactive; ELG1 DNA repair: inactive; NPC1 promoter act: inactive

What do the screens show for `COCCN1Cc2cccc(C(=O)Nc3cccc(OC)c3)c2C1=O`?
ELG1 genotox: inactive; Rab9 prom act: inactive; FLuc modulator: inactive; SMN2 splice up: inactive; ELG1 DNA repair: inactive; NPC1 promoter act: inactive

Results for O=C(COc1ccccc1Cl)Nc1ccc(NC(=O)c2ccco2)cc1 ?
ELG1 genotox: inactive; Rab9 prom act: inactive; FLuc modulator: inactive; ELG1 DNA repair: inactive; NPC1 promoter act: inactive

Results for COc1cc(OC)cc(C(=O)O/N=C(\N)c2cccc(C)c2)c1 ?
ELG1 genotox: inactive; Rab9 prom act: inconclusive; FLuc modulator: 24µM; ELG1 DNA repair: inconclusive; NPC1 promoter act: inconclusive

How did NC(=O)CSc1nc2ccc([N+](=O)[O-])cc2[nH]1 do in these assays?
ELG1 genotox: inactive; Rab9 prom act: inactive; FLuc modulator: inactive; SMN2 splice up: inactive; ELG1 DNA repair: inactive; NPC1 promoter act: inactive

How did COc1ccc2nc3sc(C(=O)Nc4cc(Cl)c(OC)cc4OC)cc3cc2c1 do in these assays?
FLuc modulator: inactive; SMN2 splice up: inactive

Results for Cc1cccc(S(=O)(=O)c2cn(C)c3cc(N4CCN(c5ccccc5)CC4)c(F)cc3c2=O)c1 ?
FLuc modulator: inactive

How did C[N@+]1(CCC(=O)c2ccccc2)CC[C@H]2CC[C@H](C2)C1 do in these assays?
SMN2 splice up: inactive[9.22 µM]

Results for CCc1noc(C)c1C(=O)Nc1nc2c(C)cccc2s1 ?
ELG1 genotox: inactive; Rab9 prom act: inactive; FLuc modulator: inconclusive; ELG1 DNA repair: inactive; NPC1 promoter act: inactive

Results for Cc1ccc2[nH]c(C)c(/C=C/c3cc[n+](C)cc3)c2c1 ?
ELG1 genotox: inactive; Rab9 prom act: inactive; FLuc modulator: inactive; ELG1 DNA repair: 2.59µM; NPC1 promoter act: inactive

Results for CCN1/C(=C/C=C/C=C/c2sc3ccccc3[n+]2CC)Sc2ccccc21 ?
ELG1 genotox: inactive; Rab9 prom act: inactive; FLuc modulator: 15µM; SMN2 splice up: inactive; ELG1 DNA repair: inconclusive; NPC1 promoter act: inactive

How did O=C(COc1ccccc1)NCC(c1ccc(Cl)cc1)N1CCCCC1 (centres undefined) do in these assays?
FLuc modulator: inactive
